Measured values as given in ChEMBL document CHEMBL4513146, “CO-ADD screening of Karazin Kharkiv National University (Ukraine) compounds”.
Results with a measured potency or affinity are listed apart.

Columns and labels:
Klebsiella pneumoniae = settings: Concentration 32 ug.mL-1;; ASSAY_TEST Inhibition of Bacterial Growth; detection method Absorption (OD600); MEDIA CAMHB; plate type 384well; NBS; CORNING #3640; time 18 hr
Candida albicans = settings: Concentration 32 ug.mL-1; ASSAY_TEST Inhibition of Fungal Growth; detection method Absorption (OD530)
Cryptococcus neoformans = settings: Concentration 32 ug.mL-1; ASSAY_TEST Inhibition of Fungal Growth; detection method Resazurin; Absorption (OD600-OD570); plate type 384well; NBS; CORNING #3640

| SMILES | Inhibition (Klebsiella pneumoniae) | Inhibition (Candida albicans) | Inhibition (Cryptococcus neoformans) |
| --- | --- | --- | --- |
| O=C(CSc1nnc2c(=O)n(-c3ccccc3)ccn12)Nc1cc(F)ccc1F | -0.92% | 1.57% | -15% |
| O=C(Cn1nc2ccc(SCc3ccc(Cl)cc3)nn2c1=O)NCc1ccc2c(c1)OCO2 | -1.27% | 13.27% | -15.83% |
| Cc1ccc(-c2cc3c4nn(CC(=O)NCc5ccc(Cl)cc5)c(=O)n4ccn3n2)cc1C | 7.6% | 2% | -10.6% |
| O=C(Cn1nc2ccc(-c3ccccc3)nn2c1=O)Nc1ccc(Cl)c(C(F)(F)F)c1 | 4.19% | 14.71% | -8.29% |
| CCC(Sc1nnc2c(=O)n(-c3cccc(OC)c3)ccn12)C(=O)Nc1cc(F)ccc1F (stereo not given) | 2.62% | 1.66% | -8.66% |
| O=C(CSc1nnc2c(=O)n(-c3ccccc3)ccn12)Nc1cccc(Cl)c1 | 1.21% | -0.19% | -20.21% |
| CCOc1ccccc1NC(=O)Cn1nc2c(N3CCN(c4ccccc4)CC3)nccn2c1=O | 5.33% | 7.24% | -7.83% |
| Cc1ccccc1CN(c1cccc(F)c1)S(=O)(=O)c1ccc2nncn2c1 | 6.25% | 3.9% | -4.05% |
| N#Cc1ccc(NC(=O)Cn2nc3c(Oc4ccccc4)nccn3c2=O)cc1 | 4.51% | 0.35% | -7.22% |
| Cc1cc(NC(=O)Cn2nc3ccc(SC(C)(C)C)nn3c2=O)ccc1Br | 5.26% | 32.86% | -21.27% |
